# Experimental data taken from the supplement of paper PMC9262897, “Low-cost anti-mycobacterial drug discovery using engineered E. coli” (Nature Communications, 2022).
# Structures can show the parent of a compound that is named as a salt. ± gives the standard deviation of the averaged measurements.
# Legend:
# Assay in all cases: growth (OD600 after 10 h); higher = more growth (less inhibition)
# [1] = tested on: E. coli TESEC Alr+ wild-type control; details: compound 0.1 mM; raw OD600 reference: median of DMSO wells 0.241, cell-free background 0.041
# Experimental: (§1)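 TESEC Mtb Alr E. coli, or the Alr+ wild-type control, in 384-well plates with Prestwick library compounds at 0.1 mM and 1% DMSO, across arabinose induction levels of 1E3 to 1E7 nM. Growth is read as OD600 after 10 h at 37 °C in triplicate biological replicates.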
# E. coli TESEC Mtb Alr [2] = details: compound 0.1 mM
# Experimental: as §1
# E. coli TESEC Mtb Asd = details: compound 0.1 mM
# Experimental: (§2)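 TESEC E. coli strains in which the native enzyme is deleted and replaced by arabinose-inducible Mtb Asd, DapB, CysH or TrpD, each grown in its selective medium. Strains were screened against the Prestwick library at 0.1 mM and 1% DMSO in 384-well format at low and high arabinose induction. Growth is read as OD600 after 10 h in triplicate.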
# E. coli TESEC Mtb DapB = details: compound 0.1 mM
# Experimental: as §2
# [3] = tested on: E. coli TESEC Alr+ wild-type control; details: compound 0.1 mM; raw OD600 reference: median of DMSO wells 0.49, cell-free background 0.052
# Experimental: (§3)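 TESEC Mtb Alr E. coli (ΔaraC ΔtolC ΔentC Δalr ΔdadX, arabinose-inducible Mtb Alr) or the Alr+ wild-type control strain, grown in defined M9-fructose medium without D-alanine in 96-well plates with Prestwick library compounds at 0.1 mM and 1% DMSO. Low Alr induction is 0.1 µM arabinose and high induction is 10 mM arabinose.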
# E. coli TESEC Mtb Alr [4] = details: compound 0.1 mM; remark: listed apart in the source
# Experimental: as §3
# [5] = arabinose 1000 nM, raw OD600 reference: median of DMSO wells 0.294, cell-free background 0.041
# [6] = arabinose 10000 nM, raw OD600 reference: median of DMSO wells 0.264, cell-free background 0.041
# [7] = arabinose 100000 nM, raw OD600 reference: median of DMSO wells 0.201, cell-free background 0.041
# [8] = arabinose 1000000 nM, raw OD600 reference: median of DMSO wells 0.193, cell-free background 0.041
# [9] = arabinose 10000000 nM, raw OD600 reference: median of DMSO wells 0.146, cell-free background 0.041
# [10] = arabinose induction (level): High, raw OD600 reference: median of DMSO wells 0.331, cell-free background 0.041
# [11] = arabinose induction (level): Low, raw OD600 reference: median of DMSO wells 0.417, cell-free background 0.041
# [12] = arabinose induction (level): High, raw OD600 reference: median of DMSO wells […], cell-free background 0.041
# [13] = arabinose induction (level): Low, raw OD600 reference: median of DMSO wells 0.227, cell-free background 0.041
# [14] = arabinose 100 nM, raw OD600 reference: median of DMSO wells 0.413, cell-free background 0.052
# [15] = arabinose 10000000 nM, raw OD600 reference: median of DMSO wells […], cell-free background 0.052
SMILES,growth [1],growth (E. coli TESEC Mtb Alr [2]; [5]),growth (E. coli TESEC Mtb Alr [2]; [6]),growth (E. coli TESEC Mtb Alr [2]; [7]),growth (E. coli TESEC Mtb Alr [2]; [8]),growth (E. coli TESEC Mtb Alr [2]; [9]),growth (E. coli TESEC Mtb Asd; [10]),growth (E. coli TESEC Mtb Asd; [11]),growth (E. coli TESEC Mtb DapB; [12]),growth (E. coli TESEC Mtb DapB; [13]),growth [3],growth (E. coli TESEC Mtb Alr [4]; [14]),growth (E. coli TESEC Mtb Alr [4]; [15])
CN(C)CC/C=C1\c2ccccc2CSc2ccccc21 [Dosulepin hydrochloride],0.168 ± 0.0019,0.208 ± 0.0074,0.309 ± 0.019,0.211 ± 0.0092,0.146 ± 0.0095,0.163 ± 0.0079,0.14 ± 0.0062,0.263 ± 0.0048,0.168 ± 0.015,0.202 ± 0.0032,0.425 ± 0.028,0.413 ± 0.013,0.308 ± 0.0073
CN[C@H]1CC[C@@H](c2ccc(Cl)c(Cl)c2)c2ccccc21 [Sertraline],0.0407 ± 0.00036,0.0417 ± 0.0013,0.0403 ± 0.0019,0.0432 ± 0.0016,0.0393 ± 0.0007,0.0414 ± 0.00047,0.0545 ± 0.0057,0.0508 ± 0.0037,0.0504 ± 0.00093,0.0522 ± 0.0014,0.0502 ± 0.00068,0.392 ± 0.036,0.0517 ± 0.00092
Nc1nc(=S)c2ncn([C@@H]3O[C@H](CO)[C@@H](O)[C@H]3O)c2[nH]1 [Thioguanosine],0.0575 ± 0.0014,0.0503 ± 0.0022,0.0465 ± 0.00055,0.0493 ± 0.00055,0.0474 ± 0.00055,0.05337 ± 0.00021,0.209 ± 0.0071,0.127 ± 0.014,0.174 ± 0.011,0.115 ± 0.032,0.349 ± 0.02,0.225 ± 0.028,0.0964 ± 0.0089
Cc1onc(-c2ccccc2)c1C(=O)N[C@@H]1C(=O)N2[C@@H]1SC(C)(C)[C@@H]2C(=O)O [Oxacillin sodium],0.246 ± 0.017,0.298 ± 0.017,0.249 ± 0.012,0.198 ± 0.015,0.187 ± 0.0051,0.14 ± 0.0038,0.468 ± 0.036,0.477 ± 0.0063,0.192 ± 0.0086,0.243 ± 0.046,0.492 ± 0.054,0.421 ± 0.0073,0.362 ± 0.0089
O=C(O)c1cc(/N=N/c2ccc(S(=O)(=O)Nc3ccccn3)cc2)ccc1O [Sulfasalazine],0.274 ± 0.0048,0.308 ± 0.0065,0.254 ± 0.0054,0.193 ± 0.018,0.169 ± 0.011,0.131 ± 0.0032,0.314 ± 0.065,0.363 ± 0.054,0.207 ± 0.018,0.231 ± 0.03,0.473 ± 0.032,0.431 ± 0.0053,0.349 ± 0.017
CC(C)Oc1ccc2c(=O)c(-c3ccccc3)coc2c1 [Ipriflavone],0.196 ± 0.0047,0.25 ± 0.018,0.231 ± 0.0093,0.186 ± 0.015,0.117 ± 0.02,0.138 ± 0.0016,0.345 ± 0.098,0.4 ± 0.021,0.191 ± 0.018,0.211 ± 0.039,0.464 ± 0.025,0.402 ± 0.014,0.285 ± 0.012
Clc1ccc(C(Cn2ccnc2)OCc2csc3c(Cl)cccc23)c(Cl)c1 (stereo not drawn) [Sertaconazole nitrate],0.0563 ± 0.0014,0.0558 ± 0.0094,0.07 ± 0.0042,0.057 ± 0.0028,0.06457 ± 0.00042,0.0588 ± 0.0084,0.0594 ± 0.0039,0.0635 ± 0.0047,0.0687 ± 0.0033,0.0671 ± 0.0089,0.129 ± 0.036,0.12 ± 0.024,0.123 ± 0.0052
C[n+]1ccccc1/C=N/O [Pralidoxime chloride],0.253 ± 0.0089,0.318 ± 0.018,0.256 ± 0.013,0.202 ± 0.015,0.177 ± 0.0021,0.156 ± 0.007,0.476 ± 0.013,0.455 ± 0.046,0.223 ± 0.011,0.284 ± 0.0069,0.605 ± 0.018,0.407 ± 0.018,0.323 ± 0.015
CC(C(=O)O)c1ccc(C(=O)c2ccccc2)s1 (stereo not drawn) [Tiaprofenic acid],0.22 ± 0.012,0.253 ± 0.021,0.246 ± 0.0058,0.201 ± 0.019,0.205 ± 0.0076,0.143 ± 0.006,0.386 ± 0.077,0.285 ± 0.099,0.182 ± 0.009,0.178 ± 0.015,0.502 ± 0.059,0.382 ± 0.02,0.35 ± 0.019
C#C[C@]1(OC(C)=O)CC[C@H]2[C@@H]3CCC4=C[C@@H](OC(C)=O)CC[C@@H]4[C@H]3CC[C@@]21C [Ethynodiol diacetate],0.174 ± 0.0051,0.233 ± 0.016,0.215 ± 0.034,0.12 ± 0.0032,0.0855 ± 0.0055,0.161 ± 0.018,0.221 ± 0.012,0.358 ± 0.039,0.161 ± 0.0063,0.165 ± 0.011,0.4 ± 0.018,0.384 ± 0.012,0.118 ± 0.019
O=C1[C@H](CC[C@H](O)c2ccc(F)cc2)[C@@H](c2ccc(O)cc2)N1c1ccc(F)cc1 [Ezetimibe],0.0438 ± 0.00074,0.0482 ± 0.0028,0.046 ± 0.00091,0.0462 ± 0.0037,0.0477 ± 0.004,0.0501 ± 0.0032,0.101 ± 0.082,0.0479 ± 0.0012,0.0503 ± 0.003,0.04873 ± 0.00038,0.0525 ± 0.0014,0.0636 ± 0.0051,0.061 ± 0.01
COC1=CC(=O)C[C@@H](C)[C@]12Oc1c(Cl)c(OC)cc(OC)c1C2=O [Griseofulvin],0.223 ± 0.0068,0.2842 ± 0.002,0.2487 ± 0.002,0.208 ± 0.021,0.0853 ± 0.0022,0.135 ± 0.006,0.241 ± 0.051,0.385 ± 0.11,0.174 ± 0.0029,0.233 ± 0.022,0.514 ± 0.041,0.416 ± 0.013,0.21 ± 0.032
CC(C)Cn1cnc2c(N)nc3ccccc3c21 [Imiquimod],0.224 ± 0.017,0.282 ± 0.0092,0.282 ± 0.01,0.165 ± 0.012,0.178 ± 0.014,0.158 ± 0.01,0.209 ± 0.026,0.392 ± 0.024,0.21 ± 0.011,0.261 ± 0.045,0.574 ± 0.048,0.411 ± 0.0054,0.301 ± 0.015
C#C[C@]1(O)CC[C@H]2[C@@H]3CCC4=C(CCC(=O)C4)[C@H]3CC[C@@]21C [Norethynodrel],0.133 ± 0.013,0.142 ± 0.0092,0.107 ± 0.0051,0.157 ± 0.0071,0.0575 ± 0.0014,0.089 ± 0.0065,0.128 ± 0.016,0.13 ± 0.006,0.149 ± 0.0054,0.17 ± 0.01,0.355 ± 0.005,0.399 ± 0.0064,0.17 ± 0.018
O=C1Cc2cc(CCN3CCN(c4nsc5ccccc45)CC3)c(Cl)cc2N1 [Ziprasidone  Hydrochloride],0.133 ± 0.0045,0.174 ± 0.008,0.249 ± 0.0058,0.195 ± 0.0098,0.179 ± 0.0086,0.201 ± 0.0095,0.418 ± 0.051,0.363 ± 0.035,0.222 ± 0.027,0.308 ± 0.076,0.427 ± 0.011,0.378 ± 0.0087,0.338 ± 0.013
COc1cc(C)nc(-n2nc(C)cc2OC)n1 [Epirizole],0.2428 ± 0.0024,0.263 ± 0.012,0.249 ± 0.0083,0.178 ± 0.019,0.18 ± 0.0057,0.139 ± 0.005,0.342 ± 0.051,0.465 ± 0.042,0.192 ± 0.025,0.238 ± 0.054,0.493 ± 0.031,0.421 ± 0.011,0.27 ± 0.12
